Screens from PubChem BioAssay.
Only a sample is shown.
aSyn 5UTR act – Activators via SNCA 5'UTR binding, MLPCN. alpha-synuclein 5'UTR reporter, activators screen. activity score, % (tested at 7.5 µM), hits read low. 7.1% of 300,000 active. AID 1814, 2009; in the data active = activity score below about -60%
Each line names hits and unclear results; the compound was inactive in the other large screens.

Cc1cccc(NC(=O)C2Cc3ccccc3O/C2=N\O)c1 (stereo not given)	aSyn 5UTR act -137.8
CCCCCCCC(=O)Oc1ccc(C(=O)Nc2cc(C)on2)cc1	aSyn 5UTR act -93
Cc1ccc(S(=O)(=O)c2cc3c(=O)n4ccccc4nc3n(CCc3ccccc3)c2=N)cc1	aSyn 5UTR act -231
COc1ccc(-c2csc(NC(=O)COC(=O)C3=COCCO3)n2)cc1	aSyn 5UTR act -128.2
N#CC(C#N)=Cc1c(N2CCN(c3ccccc3)CC2)nc2ccccn2c1=O	aSyn 5UTR act -72
CCC1(c2ccc(Cl)cc2)NC(=S)N(c2ccccc2)N1 (stereo not given)	aSyn 5UTR act -71
Cc1cccc(C(=O)O/N=C(\N)c2ccc(Cl)cc2)c1	aSyn 5UTR act -107.7
CSc1ccc(CNc2ccc(Cl)cc2)cc1	aSyn 5UTR act -114
CCc1ccc(NC(=O)c2ccc3nc(N)sc3c2)cc1	aSyn 5UTR act -131.0
Cc1c(C(=O)NC2CCOC2)oc2c(F)cccc12 (stereo not given)	aSyn 5UTR act -147.6
COc1cccc(NC(=O)C(=S)NC2CCCCC2)c1	aSyn 5UTR act -85.4
O=C(Nc1c(Cl)ccc2nsnc12)c1ccc([N+](=O)[O-])o1	aSyn 5UTR act -202.7
CCOC(=O)C(NC(=O)CCl)(Nc1sc(C)c(CC)c1C#N)C(F)(F)F (stereo not given)	aSyn 5UTR act -75
Cc1cccc(NC(=O)c2oc3c(c2C)C(=O)CC(C)(C)C3)n1	aSyn 5UTR act -82.7
CCN(CC)S(=O)(=O)c1cccc(C(=O)N/N=C/c2cccc(O)c2O)c1	none
Cc1c(-c2nc(N)nc(Nc3ccccc3)n2)oc2ccccc12	aSyn 5UTR act -134.4
O=C(Nc1ccc2c(c1)CCC2)C1CCCN(c2ncccn2)C1 (stereo not given)	aSyn 5UTR act -156.8
Cc1ccc(NC(=O)c2cccc(Cl)c2)nc1	aSyn 5UTR act -75.5
CCCc1nnc(NC(=S)Nc2ccccc2)s1	aSyn 5UTR act -126.6
Cn1cnc2cc(NC(=O)c3ccc(Cl)cc3)ccc21	aSyn 5UTR act -139
C/C(=N\NC(=O)c1c[nH]c2ccccc12)c1ccco1	aSyn 5UTR act -174
CCc1ccc(C(=O)COC(=O)c2n[nH]c3ccccc23)cc1	aSyn 5UTR act -129.3
COc1cccc(NC(=O)Nc2cccs2)c1	aSyn 5UTR act -80
CC/C(=N\NC(=O)c1c[nH]c2ccccc12)c1cccs1	aSyn 5UTR act -122
CC(C)c1ccc(-c2nnn(CCC(=O)O)n2)cc1	none
COc1cccc(NC(=O)c2nn(C)cc2Br)c1	aSyn 5UTR act -105
Nc1cccc(-c2cnc3ccccc3n2)c1	aSyn 5UTR act -99
CCOc1ccc(C(=O)Nc2cccc([N+](=O)[O-])c2)cc1Br	aSyn 5UTR act -138
CC(C)(C)C(=O)NC(=S)NNC(=O)c1ccc(-c2ccccc2)cc1	none
COc1cc(C(=O)Nc2ccc(N(C)C)cc2)c([N+](=O)[O-])cc1OC	aSyn 5UTR act -75
Cc1noc(/C=C/Nc2ccc(F)cc2F)c1[N+](=O)[O-]	aSyn 5UTR act -175
Cc1ccc2oc(-c3cccc(NC(=O)Cc4cccs4)c3)nc2c1	aSyn 5UTR act -71
O=[N+]([O-])c1ccc(N=Nc2c(Cl)cc(O)cc2Cl)cc1	none
Cc1ccc(C(=O)Nc2ccc(N3CCN(C)CC3)cc2)cc1	aSyn 5UTR act -88.2
COc1ccc(S(=O)(=O)NCC2CCCN(Cc3ccc(OC)cc3F)C2)cc1 (stereo not given)	aSyn 5UTR act -90
Brc1ccc(C2=NC(Cc3ccccc3)CO2)cc1 (stereo not given)	aSyn 5UTR act -175.5
CCCN1CCC(=O)N([C@H](CSc2ccc(OC)cc2)CC(C)C)CC1	aSyn 5UTR act -113.5
Nc1ccc(Oc2cc(N)cc(Oc3ccccc3)c2)cc1	aSyn 5UTR act -173
O=C(Nc1ccc(Cl)cn1)c1ccc(COc2ccccc2Br)o1	aSyn 5UTR act -117
CC(C)(C)n1ncc2c(=O)n(CC(=O)c3ccccc3)cnc21	aSyn 5UTR act -106.7
CCSc1ncnc2c1oc1ccccc12	aSyn 5UTR act -64.3
C/C(=N\NC(=O)c1c[nH]c2ccccc12)c1ccc(C)s1	aSyn 5UTR act -186
COc1ccc(-c2nc3n(c2C)Cc2ccccc2-3)cc1	aSyn 5UTR act -129
O=C(Nc1nccs1)c1ccc([N+](=O)[O-])cc1	aSyn 5UTR act -75
N=c1c2c(n(Cc3ccc(Br)cc3)c3c1CCC3)CCCC2	none
Cn1c(=N)n(CC(=O)c2ccc(Br)s2)c2ccccc21	aSyn 5UTR act -118.0
O=C(Nc1cccc(F)c1)N1CC=C(c2ccc(Cl)cc2)CC1	aSyn 5UTR act -110
O=C1c2ccccc2C(=O)N1CCc1ccccc1	aSyn 5UTR act -70
FC(F)(F)c1cnc2c(-c3ccccc3)n[nH]c2c1	aSyn 5UTR act -129.5
Fc1ccc(Oc2nc(-c3ccccn3)nc3ccccc23)cc1	aSyn 5UTR act -94.6
O=C(Nc1cccc(O)c1)c1cnn2cccnc12	aSyn 5UTR act -109.7
Cn1c(SCc2ccccc2Cl)nc2ccccc21	aSyn 5UTR act -190
CCC(=O)CCC(=O)c1ccc2ccccc2c1	aSyn 5UTR act -92.2
O=C(c1ccc(Cl)cc1)C(CN1CCCCC1)c1ccccc1 (stereo not given)	aSyn 5UTR act -106
